# Values joined by “and” are separate entries in the source; they are usually repeats but may differ in a detail not shown here. Equal values may be shown once. About 83,000 compounds went through this panel and 20% of them were active in at least one assay; those are over-represented in the sample as a whole.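 Compound tested at a single concentration for 48 hours in 96-well plates; a percent growth value below 10 was scored as active.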 Values without a mark were called inactive. Active and inactive are the calls of the source. Starred links: 1 amine or outer side, 2 acyl side, 3 side chain; linkers in the order of their positions; H or OH if unused. Positions of bridges follow the written chain, without caps; N, C: chain ends. Non-standard residues stand in square brackets, D forms with d. Residues, ends and D or L forms follow the SMILES beside them. Chains are numbered I, II in the order given. Actinocin(9to1) = Cc1c2oc3c(C)ccc(C(=O)[*:1])c3nc-2c(C(=O)[*:2])c(N)c1=O; aThr = C[C@H](O)[C@H](N)C(=O)O; NMeV = CN[C@H](C(=O)O)C(C)C; Sar = CNCC(=O)O
# Tests used:
# Assay in all cases: NCI-60 one-dose screen, 48 h (100 = growth as untreated, 0 = no growth, -100 = all killed)
# [1] = test system: T-47D breast
# [2] = test system: BT-549 breast
# [3] = test system: MDA-MB-435 melanoma
# [4] = test system: SW-620 colon
# [5] = test system: MCF7 breast
# [6] = test system: HCT-116 colon
# [7] = test system: KM12 colon
structure (smiles),measurement,setting,value
S=c1[nH]nc(Cc2ccccc2)c(=S)[nH]1,growth,[1]; 10 µM,90.4%
same,growth,[2]; 10 µM,109%
same,growth,[3]; 10 µM,106%
same,growth,[4]; 10 µM,109%
same,growth,[5]; 10 µM,96.5%
same,growth,[6]; 10 µM,100%
same,growth,[7]; 10 µM,93.2%
CCCCCCCCCCCCCCCCCN,growth,[1]; 10 µM,101%
same,growth,[2]; 10 µM,106%
same,growth,[3]; 10 µM,99.5%
same,growth,[4]; 10 µM,97.1%
same,growth,[5]; 10 µM,100%
same,growth,[6]; 10 µM,102%
same,growth,[7]; 10 µM,110%
BrC/C=C/C[P+](c1ccccc1)(c1ccccc1)c1ccccc1,growth,[1]; 10 µM,10.7%
same,growth,[2]; 10 µM,57.1%
same,growth,[3]; 10 µM,28.4%
same,growth,[4]; 10 µM,32.3%
same,growth,[5]; 10 µM,20.3%
same,growth,[6]; 10 µM,14.8%
same,growth,[7]; 10 µM,16.1%
CSc1ccc2c(c1)C(N1CCN(C)CC1)Cc1ccccc1S2 (stereo not drawn),growth,[1]; 10 µM,43.3%
same,growth,[2]; 10 µM,63.1%
same,growth,[3]; 10 µM,7.17% (active)
same,growth,[4]; 10 µM,54.4%
same,growth,[5]; 10 µM,20.9%
same,growth,[6]; 10 µM,29.3%
same,growth,[7]; 10 µM,21.4%
N#C/C(=C1C=C/C(=N\O)C(Cl)=C\1)c1ccccc1,growth,[1]; 10 µM,43.3%
same,growth,[2]; 10 µM,110%
same,growth,[3]; 10 µM,-43% (active)
same,growth,[4]; 10 µM,17.8%
same,growth,[5]; 10 µM,14.8%
same,growth,[6]; 10 µM,5.69% (active)
same,growth,[7]; 10 µM,13.5%
O=c1[nH]cc(F)c(=O)[nH]1,growth,[1]; 10 µM,64.4% and 52.8%
same,growth,[1]; 25 µM,56.7%
same,growth,[2]; 10 µM,57.2% and 54.6%
same,growth,[2]; 25 µM,37.8%
same,growth,[2]; 50 µM,60.6%
same,growth,[3]; 10 µM,42.3% and 50.9%
same,growth,[3]; 25 µM,36.6%
same,growth,[3]; 50 µM,42.2%
same,growth,[4]; 10 µM,60.1% and 77.8%
same,growth,[4]; 25 µM,50.1%
same,growth,[4]; 50 µM,43.4%
same,growth,[5]; 10 µM,29.6% and 18.3%
same,growth,[5]; 25 µM,11.5%
same,growth,[5]; 50 µM,18.2%
same,growth,[6]; 10 µM,33.9% and 46.9%
same,growth,[6]; 25 µM,17.8%
same,growth,[6]; 50 µM,28.3%
same,growth,[7]; 10 µM,47% and 42.4%
same,growth,[7]; 25 µM,40.7%
same,growth,[7]; 50 µM,32%
COc1ccc2c(C)cc(N/N=C/c3sccc3C)nc2c1,growth,[5]; 100 µM,-73.1% (active) and -100% (active)
COc1cc(C(C)(C)C)cc(OC)c1C(O)(c1c(OC)cc(C(C)(C)C)cc1OC)c1c(OC)cc(C(C)(C)C)cc1OC,growth,[1]; 10 µM,-30.2% (active)
same,growth,[2]; 10 µM,-58.9% (active)
same,growth,[3]; 10 µM,-45.3% (active)
same,growth,[4]; 10 µM,-79.8% (active)
same,growth,[5]; 10 µM,-88.6% (active)
same,growth,[6]; 10 µM,-100% (active)
same,growth,[7]; 10 µM,-80.8% (active)
Cc1cnc(/C=N\NC(N)=S)c2cccc(N)c12,growth,[1]; 10 µM,9.76% (active)
same,growth,[3]; 10 µM,27.8%
same,growth,[4]; 10 µM,35%
same,growth,[5]; 10 µM,9.29% (active)
same,growth,[6]; 10 µM,17.4%
same,growth,[7]; 10 µM,27.9%
Cc1cc(NCCCN(C)C)c2ccc3c(ccc4c(NCCCN(C)C)cc(C)nc43)c2n1,growth,[1]; 10 µM,-34.2% (active)
same,growth,[2]; 10 µM,-91.4% (active)
same,growth,[3]; 10 µM,-99.1% (active)
same,growth,[4]; 10 µM,-99.3% (active)
same,growth,[5]; 10 µM,-89% (active)
same,growth,[6]; 10 µM,-15.4% (active)
same,growth,[7]; 10 µM,-97.6% (active)
Nc1ccc2cc(Br)c3ccccc3c2c1,growth,[1]; 10 µM,28.8%
same,growth,[2]; 10 µM,68.9%
same,growth,[3]; 10 µM,66%
same,growth,[5]; 10 µM,35.1%
same,growth,[6]; 10 µM,71.1%
same,growth,[7]; 10 µM,32.6%
CN(C)CCC(=O)c1c[nH]c2ccccc12,growth,[1]; 10 µM,84.1%
same,growth,[2]; 10 µM,121%
same,growth,[3]; 10 µM,107%
same,growth,[4]; 10 µM,111%
same,growth,[5]; 10 µM,93.2%
same,growth,[6]; 10 µM,103%
same,growth,[7]; 10 µM,102%
Cc1ccc2nc(N/N=C/c3ccc(C)s3)cc(C)c2c1,growth,[5]; 100 µM,-94% (active) and -100% (active)
CN1CCN(c2ccc3nc(-c4ccc5nc(-c6ccc(O)cc6)[nH]c5c4)[nH]c3c2)CC1,growth,[1]; 10 µM,39.2%
same,growth,[2]; 10 µM,97.9%
same,growth,[3]; 10 µM,52.5%
same,growth,[4]; 10 µM,87.1%
same,growth,[5]; 10 µM,34.5%
same,growth,[6]; 10 µM,48.3%
same,growth,[7]; 10 µM,106%
O=C(/C(=C/c1ccccc1)CBr)c1ccccc1,growth,[1]; 10 µM,77.5%
same,growth,[2]; 10 µM,112%
same,growth,[3]; 10 µM,64%
same,growth,[4]; 10 µM,17.3%
same,growth,[5]; 10 µM,42.9%
same,growth,[6]; 10 µM,35.8%
same,growth,[7]; 10 µM,88.5%
"Cc1c2oc3c(C)ccc(C(=O)N[C@@H]4C(=O)N[C@H](C(C)C)C(=O)N5CCC[C@H]5C(=O)N(C)CC(=O)N(C)[C@@H](C(C)C)C(=O)O[C@H]4C)c3nc-2c(C(=O)N[C@@H]2C(=O)N[C@H](C(C)C)C(=O)N3CCC[C@H]3C(=O)N(C)CC(=O)N(C)[C@@H](C(C)C)C(=O)O[C@H]2C)c(N)c1=O (I: [aThr][dV]P[Sar][NMeV] / II: [aThr][dV]P[Sar][NMeV]; ester I:1-I:C, II:1-II:C; linker I:N-II:N via Actinocin(9to1))",growth,[1]; 0.0025 µM,53.6%
same,growth,[1]; 10 µM,-13.8% (active)
same,growth,[2]; 0.0025 µM,27.5%
same,growth,[2]; 10 µM,-45.4% (active)
same,growth,[3]; 0.0025 µM,41.6%
same,growth,[3]; 10 µM,-93.8% (active)
same,growth,[4]; 0.0025 µM,32.8%
same,growth,[4]; 10 µM,-27.9% (active)
same,growth,[5]; 0.0025 µM,12.2%
same,growth,[5]; 10 µM,-15.3% (active)
same,growth,[6]; 0.0025 µM,16%
same,growth,[6]; 10 µM,-29.5% (active)
same,growth,[7]; 0.0025 µM,47.3%
same,growth,[7]; 10 µM,0.211% (active)
